Results on eleven molecules are retold here after PubChem BioAssay (NCATS).

The nature of assay [1]: qHTS assay for measurement of the activity of small molecule inhibitors on Zika virus induced Caspase-3 activity in human iPSC derived neural progenitor cells (hNPCs) (AID 1224857). Note: nearly all actives have a fitted effect of over 65% in size. In outline:
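After overnight (16–20 h) culture at 350 cells/well, hNPCs get compound, then ZIKV 2 FFU/cell one hour later. Six hours on, Caspase-Glo 3/7 is added and luminescence measured.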
For orientation: qHTS replaces the single test concentration by a dilution series.

Assay [2] is described as follows: qHTS assay for measurement of the activity of small molecule inhibitors on Zika virus induced Caspase-3 activity in human astrocytoma cells (AID 1224859). In outline:
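Inhibition of Zika-induced caspase-3/7 activity: SNB-19 cells, 1 h compound pretreatment, ZIKV 2 FFU/cell for 6 h at 37 C, Caspase-Glo luminescence read-out.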

Assay [3] is described as follows: Natriuretic polypeptide receptor (hNpr1) antagonism - Pilot counterscreen GloSensor control cell line (AID 1347045; calls by dose curve; note: series mostly up to about 38 µM). The procedure, abridged: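 The SNP-driven cGMP luminescence signal (50 uM, 20 min, room temperature) was measured in GloSensor HEK293 control cells. Compounds were tested as a LOPAC titration series and preincubated for 30-50 min.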
(The purpose of a counterscreen is to sort out artefacts and off-target activity.)

The target in assay [4] is Atrial natriuretic peptide receptor 1 (Homo sapiens) (UniProt P16066). Nature of the assay: Natriuretic polypeptide receptor (hNpr1) antagonism - Pilot screen (AID 1347049; calls by dose curve;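 note: agonist-evoked cGMP luminescence read 20 min after hNppA addition; series mostly up to about 58 µM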). In outline: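 cGMP-sensor HEK293/hNpr1 cells, 1500/well, plated overnight at 37C. 2% GloSensor reagent, 2 h RT. Compound (23 nL pin transfer) 30 min RT, baseline luminescence pre-read. 0.1 nM hNppA, 20 min RT, post-read.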
Chain of Atrial natriuretic peptide receptor 1 (Homo sapiens) (P16066 whole entry, looked up): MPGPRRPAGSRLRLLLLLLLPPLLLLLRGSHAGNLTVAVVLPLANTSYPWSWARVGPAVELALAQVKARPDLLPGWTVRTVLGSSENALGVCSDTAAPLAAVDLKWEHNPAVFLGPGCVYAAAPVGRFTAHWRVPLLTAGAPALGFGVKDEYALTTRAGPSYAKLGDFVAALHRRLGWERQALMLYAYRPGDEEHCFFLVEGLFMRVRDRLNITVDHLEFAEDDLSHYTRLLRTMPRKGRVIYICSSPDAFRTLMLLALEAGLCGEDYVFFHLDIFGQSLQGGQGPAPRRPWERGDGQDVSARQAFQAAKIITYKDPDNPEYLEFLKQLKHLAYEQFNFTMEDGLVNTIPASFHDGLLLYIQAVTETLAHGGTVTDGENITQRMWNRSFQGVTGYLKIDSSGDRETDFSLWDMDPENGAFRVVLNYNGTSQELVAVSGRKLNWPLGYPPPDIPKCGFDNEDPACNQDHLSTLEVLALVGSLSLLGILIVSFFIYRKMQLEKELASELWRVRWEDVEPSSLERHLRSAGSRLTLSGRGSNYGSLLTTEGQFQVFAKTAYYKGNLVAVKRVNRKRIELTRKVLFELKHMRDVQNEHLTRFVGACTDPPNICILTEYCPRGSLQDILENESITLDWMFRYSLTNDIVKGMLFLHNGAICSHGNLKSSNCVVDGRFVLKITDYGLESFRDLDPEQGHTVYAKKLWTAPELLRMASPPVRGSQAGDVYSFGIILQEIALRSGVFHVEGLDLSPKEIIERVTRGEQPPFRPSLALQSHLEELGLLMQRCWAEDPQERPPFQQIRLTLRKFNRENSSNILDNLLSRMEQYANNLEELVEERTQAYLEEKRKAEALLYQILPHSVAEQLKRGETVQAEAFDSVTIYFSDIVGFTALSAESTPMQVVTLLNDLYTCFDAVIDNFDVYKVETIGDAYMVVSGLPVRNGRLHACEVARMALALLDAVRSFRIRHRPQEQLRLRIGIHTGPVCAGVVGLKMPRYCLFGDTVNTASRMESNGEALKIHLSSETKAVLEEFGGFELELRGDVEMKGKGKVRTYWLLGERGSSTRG

Assay [5] deals with Atrial natriuretic peptide receptor 2 (Homo sapiens) (UniProt P20594). As to the kind of experiment: Natriuretic polypeptide receptor (hNpr2) antagonism - Pilot subtype selectivity assay (AID 1347050; calls by dose curve). The procedure, abridged: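 Luminescence from a genetically encoded cGMP luciferase biosensor in hNpr2-expressing HEK293 cells is read before and 20 min after adding 1 nM hNppC. Test compounds, in interplate 1:5 titrations, are added 30-50 min ahead of the agonist.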
Chain of Atrial natriuretic peptide receptor 2 (Homo sapiens) (P20594 whole entry, looked up): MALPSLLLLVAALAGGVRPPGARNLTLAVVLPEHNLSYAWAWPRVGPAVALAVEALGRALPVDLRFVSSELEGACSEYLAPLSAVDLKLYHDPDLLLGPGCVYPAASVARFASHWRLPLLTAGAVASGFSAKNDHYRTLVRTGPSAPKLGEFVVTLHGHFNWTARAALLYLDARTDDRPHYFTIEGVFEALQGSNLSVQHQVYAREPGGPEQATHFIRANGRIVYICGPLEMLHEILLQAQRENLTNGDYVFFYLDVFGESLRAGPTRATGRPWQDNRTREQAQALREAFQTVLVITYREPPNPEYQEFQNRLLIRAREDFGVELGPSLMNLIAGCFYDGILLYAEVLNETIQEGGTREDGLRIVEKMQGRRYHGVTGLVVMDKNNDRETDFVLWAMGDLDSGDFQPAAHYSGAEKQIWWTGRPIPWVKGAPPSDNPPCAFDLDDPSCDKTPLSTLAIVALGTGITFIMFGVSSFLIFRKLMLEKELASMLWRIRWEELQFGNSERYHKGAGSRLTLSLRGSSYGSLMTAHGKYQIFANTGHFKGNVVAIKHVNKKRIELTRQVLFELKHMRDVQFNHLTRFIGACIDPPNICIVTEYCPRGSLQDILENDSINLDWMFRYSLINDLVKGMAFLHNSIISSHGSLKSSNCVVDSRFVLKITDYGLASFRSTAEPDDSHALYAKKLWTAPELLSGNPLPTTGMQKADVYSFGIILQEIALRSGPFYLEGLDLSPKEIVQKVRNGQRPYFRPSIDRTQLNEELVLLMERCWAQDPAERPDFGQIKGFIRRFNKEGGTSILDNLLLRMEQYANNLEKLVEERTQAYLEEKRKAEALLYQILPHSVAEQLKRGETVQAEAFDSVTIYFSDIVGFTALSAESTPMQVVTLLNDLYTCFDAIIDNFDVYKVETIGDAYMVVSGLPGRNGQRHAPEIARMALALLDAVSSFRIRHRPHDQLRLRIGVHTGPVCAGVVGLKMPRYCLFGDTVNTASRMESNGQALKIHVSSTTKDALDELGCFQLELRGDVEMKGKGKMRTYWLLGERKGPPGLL

A short description of assay [6]: NS1 protein of Zika virus - qHTS assay to identify small molecule inhibitors in human HEK 293 cells (AID 1347053). Note: series mostly up to about 46 µM; nearly all actives have a fitted effect of over 55% in size. The procedure, abridged: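 In this cell-based screen, HEK 293 cultures received compound for one hour before Zika MR766 at MOI = 0.5. NS1 was quantified 24 hours later by TR-FRET, normalized to virus-free wells and infected wells.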
For assay [7], the target named is T1, Tyrosine-protein phosphatase non-receptor type substrate 1 (Homo sapiens) + Leukocyte surface antigen CD47 (Homo sapiens) (UniProt P78324+Q08722). As to the kind of experiment: CD47-SIRPalpha protein protein interaction - LANCE assay qHTS validation (AID 1347057; active = well fitted curve in the direction sought with a large enough effect in the signal ratio, with a control signal flat, not every such curve was filed as active; the % refers to the signal ratio). In outline:
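Inhibition of soluble CD47/SIRPalpha ectodomain association by titrated compounds, measured as 665/615 nm time-resolved FRET ratio after sequential 30 min room-temperature incubations.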
In general terms: TR-FRET usually uses a lanthanide donor and a delayed reading to cut background.

Assay [8] concerns the target T1, Tyrosine-protein phosphatase non-receptor type substrate 1 (Homo sapiens) + Leukocyte surface antigen CD47 (Homo sapiens). Nature of the assay: CD47-SIRPalpha protein protein interaction - Alpha assay qHTS validation (AID 1347059).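 Note: bead proximity luminescence from CD47 binding SIRPalpha after compound preincubation with SIRPalpha.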 The procedure, abridged: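 SIRPalpha-biotin 25 nM + cpd, 30 min RT, dark; add CD47-His 12.5 nM, 30 min; add Ni-NTA/SAV beads 10 ug/mL, 30 min; AlphaScreen. Buffer PBS pH 7.4 + 0.05% IGEPAL CA-630. Non-biotinylated SIRPalpha as control inhibitor.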

The target in assay [9] is Parathyroid hormone/parathyroid hormone-related peptide receptor (Homo sapiens) (UniProt Q03431). Nature of the assay: qHTS for PTHR1 Agonists: Optimization Screen against the NCGC LOPAC library (AID 1347079).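 Note: GloSensor cAMP luminescence in HEK-293 GP2 cells expressing human PTHR1 with IBMX.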 Note: potency is the fitted concentration of half-maximal effect. In outline: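 Signal increase flags agonism. GP2 cells, derived from HEK-293, express human PTHR1 and a GloSensor cAMP construct.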
Chain of Parathyroid hormone/parathyroid hormone-related peptide receptor (Homo sapiens) (Q03431 whole entry, looked up): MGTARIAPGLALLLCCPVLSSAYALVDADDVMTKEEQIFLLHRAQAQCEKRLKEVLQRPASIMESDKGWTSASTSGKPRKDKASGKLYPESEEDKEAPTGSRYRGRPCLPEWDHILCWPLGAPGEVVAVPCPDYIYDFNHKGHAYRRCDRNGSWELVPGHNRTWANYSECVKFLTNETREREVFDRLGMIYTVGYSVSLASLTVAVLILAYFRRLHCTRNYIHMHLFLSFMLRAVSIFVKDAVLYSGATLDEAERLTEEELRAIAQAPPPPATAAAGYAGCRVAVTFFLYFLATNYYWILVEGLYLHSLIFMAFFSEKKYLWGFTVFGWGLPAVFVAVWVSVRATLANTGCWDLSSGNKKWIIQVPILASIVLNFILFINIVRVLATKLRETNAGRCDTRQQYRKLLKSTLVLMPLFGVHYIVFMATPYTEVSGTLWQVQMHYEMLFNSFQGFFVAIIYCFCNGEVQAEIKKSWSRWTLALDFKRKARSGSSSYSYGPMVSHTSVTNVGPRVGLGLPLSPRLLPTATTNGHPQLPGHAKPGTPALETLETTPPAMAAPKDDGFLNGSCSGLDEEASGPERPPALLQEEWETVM
Assay [10] has as its target N-terminal Xaa-Pro-Lys N-methyltransferase 1 (Homo sapiens) (UniProt Q9BV86). As to the kind of experiment: qHTS Assay for Inhibitors of N-terminal methyltransferase 1 (NTMT1): LOPAC validation of the NTMT1 SAHH-coupled ThioGlo3 Assay (AID 1347143).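 Note: SAH from peptide methylation measured as thiol fluorescence via SAHH coupling and ThioGlo3; nearly all actives have a fitted effect of over 70% in size.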 Note: potency is the fitted concentration of half-maximal effect. The procedure, abridged:
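Steps: dispense 125nM NTMT1; pin-transfer test compounds at several concentrations, with 1uM RCC1-6 peptide as control; incubate 1 min; start with reagent holding 100uM SAM, 10uM SAHH, 15uM ThioGlo3; read at 0 and 30 min.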

Assay [11] relates to Zika virus NS2B-NS3 protease (unlinked). As to the kind of experiment: Optimization of GU AMC qHTS for Zika virus inhibitors: Unlinked NS2B-NS3 protease assay (AID 1347151). Note: nearly all actives have a fitted effect of over 80% in size. Note: potency is the fitted concentration of half-maximal effect. The procedure, abridged:
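Noncovalent complex of NS2B hydrophilic domain and NS3 protease domain, 25 nM final, in 10 mM Tris-HCl pH 8.0, 0.01% Tween 20. AMC fluorescence change over 15 min at room temperature was fitted to a 4-parameter Hill equation.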

The next assay deals with Furin (Homo sapiens) (UniProt P09958). As to the kind of experiment: Furin counterscreen qHTS for Zika virus inhibitors (AID 1347149). Note: potency is the fitted concentration of half-maximal effect; nearly all actives have a fitted effect of over 70% in size. In outline:
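Counterscreen measures cleavage of 2 microM BOC-RVRR-AMC, below its ~15 microM Km, by 5 nM full-length human furin at pH 7.0 after a 15-min compound preincubation. Inhibition derives from the 15-min fluorescence increase at 37C.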

For assay [12], the system named is Zika virus NS2B-NS3 protease (unlinked complex). As to the kind of experiment: Confirmatory screen GU AMC qHTS for Zika virus inhibitors (AID 1347153). Note: nearly all actives have a fitted effect of over 70% in size. The procedure, abridged: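 Noncovalent NS2B hydrophilic domain/NS3 protease complex (25 nM) in 10 mM Tris-HCl pH 8.0, 0.01% Tween 20 was preincubated 15 min at room temperature with compounds. Then 10 µM AMC substrate (Km 18.3 µM) was added; fluorescence was read over 15 min and fitted to a 4-parameter Hill equation.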

Assay [13] deals with T1, Tyrosine-protein phosphatase non-receptor type substrate 1 (Homo sapiens) + Leukocyte surface antigen CD47 (Homo sapiens). Nature of the assay: CD47-SIRPalpha protein protein interaction - HTRF assay qHTS validation (AID 1347058; active = well fitted curve in the direction sought with a large enough effect in the signal ratio, not every such curve was filed as active; the % refers to the signal ratio; note: series mostly up to about 38 µM). In outline:
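Soluble extracellular domains (6His-CD47, Avi-tag-biotinylated SIRPalpha) in PBS pH 7.4 with 0.05% IGEPAL CA-630. Compounds were preincubated 30 min at RT with CD47 and anti-His-Eu, then SIRPalpha and SAV-XL665 were added. TR-FRET 665/615 ratio.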

Assay [14] concerns Zika virus NS2B-NS3 protease (linked construct). As to the kind of experiment: Confirmatory screen NINDS AMC qHTS for Zika virus inhibitors (AID 1347152).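 Note: AMC fluorescence gain from cleaved Bz-Nle-KRR-AMC substrate over 15 min; top concentration of the series differs between compounds; nearly all actives have a fitted effect of over 70% in size.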 In outline: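 Purified NS2B-NS3 protease with NS2B hydrophilic domain linked to NS3 protease domain by flexible linker, 1 nM final in 10 mM Tris-HCl pH 8.0, 0.01% Tween 20. Compounds preincubated 15 min, room temperature; Bz-Nle-KRR-AMC 10 microM (Km 18.3 µM); 15-min fluorescence change, 4-parameter Hill fit.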

Each structure is given as a SMILES string. Inconclusive results are not listed. Calls of active or inactive are those of the source. Unless noted, calls come from the whole dose curve; as a rule, active = well fitted curve in the direction sought with a large enough effect; inconclusive = small, poorly fitted or top-dose-only effect, or another doubt; inactive = no such curve, though single readings can be large; an effect the other way counts as inactive or inconclusive.

T1 sequence (P78324 whole entry, looked up, the tested form may be a part): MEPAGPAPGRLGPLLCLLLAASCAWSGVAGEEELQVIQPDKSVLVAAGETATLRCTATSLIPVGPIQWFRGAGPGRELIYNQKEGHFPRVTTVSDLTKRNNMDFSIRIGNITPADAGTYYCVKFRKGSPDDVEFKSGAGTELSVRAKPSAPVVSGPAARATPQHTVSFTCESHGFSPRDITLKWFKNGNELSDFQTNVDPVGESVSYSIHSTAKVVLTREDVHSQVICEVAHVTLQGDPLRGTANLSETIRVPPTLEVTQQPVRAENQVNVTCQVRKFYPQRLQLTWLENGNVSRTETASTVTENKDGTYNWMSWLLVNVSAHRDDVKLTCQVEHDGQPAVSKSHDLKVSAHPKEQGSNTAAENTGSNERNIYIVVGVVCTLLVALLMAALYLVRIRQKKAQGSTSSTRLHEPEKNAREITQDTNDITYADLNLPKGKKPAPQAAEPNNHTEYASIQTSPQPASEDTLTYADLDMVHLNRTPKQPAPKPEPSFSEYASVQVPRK
T1 sequence (Q08722 whole entry, looked up, the tested form may be a part): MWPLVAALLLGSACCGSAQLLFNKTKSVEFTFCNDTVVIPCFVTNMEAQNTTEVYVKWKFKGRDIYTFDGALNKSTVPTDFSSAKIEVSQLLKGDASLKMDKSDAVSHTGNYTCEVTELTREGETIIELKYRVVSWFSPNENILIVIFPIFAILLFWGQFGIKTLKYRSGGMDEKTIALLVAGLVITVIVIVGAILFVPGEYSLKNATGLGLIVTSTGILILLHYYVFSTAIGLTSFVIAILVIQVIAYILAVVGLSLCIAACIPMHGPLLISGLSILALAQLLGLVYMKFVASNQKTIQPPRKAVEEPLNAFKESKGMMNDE
Chain of N-terminal Xaa-Pro-Lys N-methyltransferase 1 (Homo sapiens) (Q9BV86 whole entry, looked up): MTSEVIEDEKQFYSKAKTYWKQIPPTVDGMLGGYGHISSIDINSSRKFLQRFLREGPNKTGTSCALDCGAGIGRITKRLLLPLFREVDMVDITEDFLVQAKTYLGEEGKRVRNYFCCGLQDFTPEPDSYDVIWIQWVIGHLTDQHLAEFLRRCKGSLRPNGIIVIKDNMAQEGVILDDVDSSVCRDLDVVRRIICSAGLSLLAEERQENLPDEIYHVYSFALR
Chain of Furin (Homo sapiens) (P09958 whole entry, looked up): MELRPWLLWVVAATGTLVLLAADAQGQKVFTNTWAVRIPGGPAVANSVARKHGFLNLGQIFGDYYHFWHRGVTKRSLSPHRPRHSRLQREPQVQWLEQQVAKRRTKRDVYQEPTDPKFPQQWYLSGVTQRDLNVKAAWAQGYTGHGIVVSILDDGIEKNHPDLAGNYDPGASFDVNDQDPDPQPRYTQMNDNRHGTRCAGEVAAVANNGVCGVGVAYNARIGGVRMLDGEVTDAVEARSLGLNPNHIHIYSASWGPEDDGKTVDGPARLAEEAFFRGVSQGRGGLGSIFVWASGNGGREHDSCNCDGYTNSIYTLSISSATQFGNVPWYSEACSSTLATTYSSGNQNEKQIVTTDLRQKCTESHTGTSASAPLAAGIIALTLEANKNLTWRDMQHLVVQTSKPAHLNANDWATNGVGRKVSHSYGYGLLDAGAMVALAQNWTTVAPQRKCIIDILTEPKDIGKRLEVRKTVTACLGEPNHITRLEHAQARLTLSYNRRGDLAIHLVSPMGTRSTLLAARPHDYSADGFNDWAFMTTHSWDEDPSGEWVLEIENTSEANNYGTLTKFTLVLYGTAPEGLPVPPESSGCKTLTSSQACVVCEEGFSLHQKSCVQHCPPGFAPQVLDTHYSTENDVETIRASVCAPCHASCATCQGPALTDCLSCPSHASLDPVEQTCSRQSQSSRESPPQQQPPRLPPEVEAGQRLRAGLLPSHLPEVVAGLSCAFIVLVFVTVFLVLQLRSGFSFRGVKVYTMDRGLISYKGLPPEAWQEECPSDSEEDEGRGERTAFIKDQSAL

As to `c1ccc2nc(C3=NCCN3)ccc2c1`, the Potency result in assay [1], in [2], in assay [3], in assay [4], in assay [5] and in assay [6] was “inactive” throughout. Moreover, the Potency result in assay [7], in assay [8] and in assay [10] was “inactive” in each case. Moreover, the Potency in assay [9] is 26.7 µM (active).
Regarding `NC(=Nc1ccccc1)NC(=O)c1nc(Cl)c(N)nc1N`, the Potency entry in assay [1], in assay [2], in assay [3], in assay [4], in [5] and in assay [6] was “inactive” in each case. Besides, the Potency result in [7], in [8] and in assay [9] was “inactive” throughout. The Potency in assay [10] was 56.2 µM (active); in assay [11] it was 26.7 µM (active).
As to `COc1ccccc1N1CCN(CCCCNC(=O)c2ccc3ccccc3c2)CC1`, the Potency entry in assay [1], in [2], in [3], in [4], in assay [5] and in assay [6] was “inactive” throughout. In addition, the Potency result in assay [7], in assay [8], in assay [9], in assay [10] and in assay [11] was “inactive” throughout.
Regarding `CCc1ccc2c(-c3cccc(Cl)c3)nc(=O)n(CC)c2n1`, the Potency result in assay [1], in [2], in [3], in assay [4], in [5] and in [6] was “inactive” each time. The Potency entry in [7], in [8] and in assay [12] was “inactive” each time. Also, the Potency in [9] is 2.67 µM (active); in the assay with Furin (Homo sapiens), 21.5 µM (active); in [11], 26.7 µM (active).
Consider `Nc1nc2ccc(Cl)cc2c2nc(-c3ccco3)nn12`, for which the Potency entry in assay [1], in assay [2], in [3], in assay [4], in assay [5] and in [6] was “inactive” throughout. Moreover, the Potency entry in assay [7], in assay [14] and in [12] was “inactive” in each case. Besides, the result in [13] was inactive. Also, the Potency in assay [9] is 6.7 µM (active); in assay [10] it was 12.6 µM (active).
Regarding `N=C(N)c1ccc(OCCCCCOc2ccc(C(=N)N)cc2)cc1` (tested in a mixture with another compound), the Potency result in [1], in [2], in assay [3], in assay [4], in assay [5] and in [6] was “inactive” each time. Also, the Potency result in assay [8] and in [9] was “inactive” in each case. Moreover, the outcome in assay [13] was inactive. Also, the Potency in assay [10] was 20 µM (active).
On to `C=CCN1CCc2cc(O)c(O)cc2C(c2ccccc2)C1` (stereo unspecified), for which the Potency entry in assay [1], in assay [2], in assay [3], in assay [4], in assay [5] and in [6] was “inactive” each time. For the same molecule, the Potency entry in assay [8], in assay [9] and in [11] was “inactive” each time. In addition, in assay [13], the outcome was inactive. In addition, in assay [10], the Potency is 35.5 µM (active).
`O=C(O)C1=CCCN(CCON=C(c2ccccc2)c2ccccc2)C1`: the Potency result in [1], in assay [2], in assay [3], in assay [4], in assay [5] and in [6] was “inactive” in each case. Moreover, the Potency result in assay [8], in assay [9], in [10] and in assay [11] was “inactive” in each case. Further, the outcome in [13] was inactive.
`N#CC(C#N)=C(N)/C(C#N)=C/c1ccc(O)cc1`: the Potency result in [1], in [2], in assay [3], in assay [4], in [5] and in assay [6] was “inactive” in each case. Further, the Potency entry in [7], in assay [8], in [9] and in [11] was “inactive” throughout.
`CN1CCN(c2nc3cc(C(F)(F)F)ccc3n3cccc23)CC1`: the Potency entry in assay [1], in [2], in [3], in assay [4], in assay [5] and in assay [6] was “inactive” throughout. For the same molecule, the Potency result in assay [9] was “inactive”. Also, in assay [7], the outcome was inactive. Further, the Potency in assay [10] was 39.8 µM (active).
Consider `COc1cc(CNC(=O)CCCCCCC(C)C)ccc1O`, for which the Potency entry in assay [1], in assay [2], in assay [3], in assay [4], in assay [5] and in assay [6] was “inactive” throughout. For the same molecule, the Potency entry in assay [8] and in assay [9] was “inactive” in each case. In addition, the result in assay [13] was inactive.
